Results from PubChem BioAssay (NCATS).
Records with an inconclusive call do not appear. Activity calls are given as the source filed them. The call rests on the fitted dose curve; in most records, active means well fitted curve in the direction sought with a large enough effect; inconclusive means small, poorly fitted or top-dose-only effect, or another doubt; inactive means no such curve, though single readings can be large; an effect the other way counts as inactive or inconclusive.

Legend:
[1] = Quantitative High-Throughput drug screen in 47 multiple myeloma cell lines against the NCATS MIPE library collection: KMS20_JCRB cell viability assay (AID 1918973); further: nearly all actives have a fitted effect of over 45% in size
In short: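 CellTiter-Glo luminescence (ATP) after 48 h compound exposure, 37C/5% CO2; 500 cells/well; MIPE 4.0 approved/investigational drugs pinned in; DMSO = 100%, media only = 0% viability.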

[2] = Quantitative High-Throughput drug screen in 47 multiple myeloma cell lines against the NCATS MIPE library collection: KMS26_JCRB cell viability assay (AID 1918975); further: nearly all actives have a fitted effect of over 45% in size; further: potency means the concentration at half of the fitted maximal effect
In short: (§1)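 Steps: seed 500 cells per well; pin-transfer MIPE 4.0 library; incubate 48 h at 37C, 5% CO2, humidified; add CellTiter-Glo, 5 min room temperature; read luminescence.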

[3] = Quantitative High-Throughput drug screen in 47 multiple myeloma cell lines against the NCATS MIPE library collection: MMM1_PLB cell viability assay (AID 1918976); further: potency means the concentration at half of the fitted maximal effect; nearly all actives have a fitted effect of over 35% in size
In short: (§2)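 ATP-based luminescence (CellTiter-Glo, 5 min RT incubation) quantified surviving cells following two days' treatment with MIPE 4.0 agents at 37 °C, 5% CO2.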

[4] = Quantitative High-Throughput drug screen in 47 multiple myeloma cell lines against the NCATS MIPE library collection: NCIH929_DSMZ cell viability assay (AID 1918978); further: nearly all actives have a fitted effect of over 35% in size; further: potency means the concentration at half of the fitted maximal effect
In short: as §2

[5] = Quantitative High-Throughput drug screen in 47 multiple myeloma cell lines against the NCATS MIPE library collection: OCIMY1_PLB cell viability assay (AID 1918979); further: series mostly up to about 46 µM; nearly all actives have a fitted effect of over 35% in size
In short: as §2

[6] = Quantitative High-Throughput drug screen in 47 multiple myeloma cell lines against the NCATS MIPE library collection: MM1R_ATCC cell viability assay (AID 1918981); further: nearly all actives have a fitted effect of over 35% in size; further: potency means the concentration at half of the fitted maximal effect
In short: as §2

[7] = Quantitative High-Throughput drug screen in 47 multiple myeloma cell lines against the NCATS MIPE library collection: LP1_DSMZ cell viability assay (AID 1918982); further: nearly all actives have a fitted effect of over 35% in size
In short: as §2

[8] = Quantitative High-Throughput drug screen in 47 multiple myeloma cell lines against the NCATS MIPE library collection: KMS28PE_JCRB cell viability assay (AID 1918983); further: nearly all actives have a fitted effect of over 35% in size; further: potency means the concentration at half of the fitted maximal effect
In short: as §2

[9] = Quantitative High-Throughput drug screen in 47 multiple myeloma cell lines against the NCATS MIPE library collection: OPM1_PLB cell viability assay (AID 1918989); further: series mostly up to about 46 µM; nearly all actives have a fitted effect of over 40% in size
In short: as §2

[10] = Quantitative High-Throughput drug screen in 47 multiple myeloma cell lines against the NCATS MIPE library collection: XG6_PLB cell viability assay (AID 1919865); further: nearly all actives have a fitted effect of over 40% in size; further: potency means the concentration at half of the fitted maximal effect
In short: as §2

[11] = Quantitative High-Throughput drug screen in 47 multiple myeloma cell lines against the NCATS MIPE library collection: KMS12PE_JCRB cell viability assay (AID 1918972); further: nearly all actives have a fitted effect of over 30% in size; further: potency means the concentration at half of the fitted maximal effect; on viability: series mostly up to about 46 µM
In short: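 Inhibition of cell viability is measured here. Each line was plated at 500 cells per well, treated with MIPE 4.0 drugs, kept 48 hours at 37C, then assayed for ATP content by CellTiter-Glo luminescence.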

[12] = Quantitative High-Throughput drug screen in 47 multiple myeloma cell lines against the NCATS MIPE library collection: MOLP8_DSMZ cell viability assay (AID 1918977); further: nearly all actives have a fitted effect of over 45% in size; further: potency means the concentration at half of the fitted maximal effect
In short: as §2

[13] = Quantitative High-Throughput drug screen in 47 multiple myeloma cell lines against the NCATS MIPE library collection: MM1S_ATCC cell viability assay (AID 1918980); further: nearly all actives have a fitted effect of over 45% in size; further: potency means the concentration at half of the fitted maximal effect
In short: as §2

[14] = Quantitative High-Throughput drug screen in 47 multiple myeloma cell lines against the NCATS MIPE library collection: KMS34_JCRB cell viability assay (AID 1918985); further: nearly all actives have a fitted effect of over 40% in size
In short: as §2

[15] = Quantitative High-Throughput drug screen in 47 multiple myeloma cell lines against the NCATS MIPE library collection: SKMM1_PLB cell viability assay (AID 1919863); details: SKMM1 myeloma viability, CellTiter-Glo ATP, 48 h; viability: hits give low values; further: nearly all actives have a fitted effect of over 35% in size; further: potency means the concentration at half of the fitted maximal effect; on viability: series mostly up to about 46 µM
In short: as §2

[16] = Quantitative High-Throughput drug screen in 47 multiple myeloma cell lines against the NCATS MIPE library collection: U266_ATCC cell viability assay (AID 1919864); further: nearly all actives have a fitted effect of over 35% in size
In short: as §2

[17] = Quantitative High-Throughput drug screen in 47 multiple myeloma cell lines against the NCATS MIPE library collection: OCIMY5_PLB cell viability assay (AID 1918988); further: nearly all actives have a fitted effect of over 65% in size; further: potency means the concentration at half of the fitted maximal effect
In short: as §2

[18] = Quantitative High-Throughput drug screen in 47 multiple myeloma cell lines against the NCATS MIPE library collection: L363_DSMZ cell viability assay (AID 1918984); further: nearly all actives have a fitted effect of over 40% in size
In short: as §2

[19] = Quantitative High-Throughput drug screen in 47 multiple myeloma cell lines against the NCATS MIPE library collection: KMS12BM_JCRB cell viability assay (AID 1918971); further: nearly all actives have a fitted effect of over 35% in size
In short: as §1

[20] = Quantitative High-Throughput drug screen in 47 multiple myeloma cell lines against the NCATS MIPE library collection: OCIMY7_PLB cell viability assay (AID 1918987); further: nearly all actives have a fitted effect of over 65% in size; further: potency means the concentration at half of the fitted maximal effect
In short: as §2

COc1cc2c(cc1OC)C1CC(=O)C(CC(C)C)CN1CC2 (stereo unspecified)
active: Potency [3] 20.9 µM
inactive: Potency [1] | Potency [2] | Potency [4] | Potency [5] | Potency [6] | Potency [7] | Potency [8] | Potency [9] | Potency [10]

CC(=O)NC[C@H]1CN(c2ccc(N3CCOCC3)c(F)c2)C(=O)O1
inactive: Potency [11] | Potency [2] | Potency [4] | Potency [5] | Potency [6] | Potency [8] | Potency [14] | Potency [16] | Potency [10]
active: Potency [3] 4.69 µM | Potency [12] 7.43 µM | Potency [13] 8.33 µM | Potency [15] 3.72 µM

Cc1cc2c(s1)Nc1ccccc1N=C2N1CCN(C)CC1
inactive: Potency [11] | Potency [1] | Potency [2] | Potency [12] | Potency [4] | Potency [5] | Potency [6] | Potency [7] | Potency [8] | Potency [14] | viability [15] 120%

CC1(C)CCC(C)(C)c2cc(NC(=O)c3ccc(C(=O)O)cc3)ccc21
inactive: Potency [5] | Potency [16]
active: Potency [11] 20.9 µM | Potency [4] 14.8 µM | Potency [13] 16.6 µM | Potency [6] 13.2 µM | Potency [17] 1.66 µM | Potency [15] 14.8 µM | Potency [10] 5.26 µM

CCC1=C(C)CN(C(=O)NCCc2ccc(S(=O)(=O)NC(=O)NC3CCC(C)CC3)cc2)C1=O (stereo unspecified)
inactive: Potency [11] | Potency [1] | Potency [2] | Potency [4] | Potency [5] | Potency [13] | Potency [6] | Potency [7] | Potency [8] | Potency [18] | Potency [14] | Potency [9]

COc1cc(OC)c(C(=O)CCCN2CCCC2)c(OC)c1
inactive: Potency [11] | Potency [12] | Potency [4] | Potency [5] | Potency [6] | Potency [7] | Potency [14] | Potency [9] | Potency [16] | Potency [10]
active: Potency [13] 16.6 µM

CCCCCCCCCCCCCCCCCCCCCCO
inactive: Potency [11] | Potency [12] | Potency [5] | Potency [6] | Potency [8] | Potency [18] | Potency [14] | Potency [9]

Nc1nc(OCc2ccccc2)c2[nH]cnc2n1
inactive: Potency [19] | Potency [6] | Potency [7] | Potency [8] | viability [15] 128%
active: Potency [13] 14.8 µM | Potency [10] 16.6 µM

O=P(O)(O)C(O)(Cn1ccnc1)P(=O)(O)O
inactive: Potency [11] | Potency [1] | Potency [2] | Potency [12] | Potency [4] | Potency [5] | Potency [6] | Potency [7] | Potency [8] | Potency [18] | Potency [9] | viability [15] 138%

Cc1cc(O)c2c(c1)C(=O)c1cc(O)cc(O)c1C2=O
inactive: Potency [11] | Potency [1] | Potency [5] | Potency [18] | Potency [14] | Potency [20]
active: Potency [2] 11.8 µM | Potency [3] 18.7 µM | Potency [8] 10.5 µM | Potency [15] 20.9 µM

CCN(CCO)CCCC(C)Nc1ccnc2cc(Cl)ccc12 (stereo unspecified)
inactive: Potency [11] | Potency [2] | Potency [12] | Potency [4] | Potency [5] | Potency [7] | Potency [8] | Potency [18] | Potency [14] | Potency [17] | Potency [9] | Potency [10]

Nc1cc(C(Cl)=C(Cl)Cl)c(S(N)(=O)=O)cc1S(N)(=O)=O
inactive: Potency [11] | Potency [2] | Potency [12] | Potency [4] | Potency [5] | Potency [6] | Potency [7] | Potency [8] | Potency [14] | Potency [9]
active: Potency [13] 0.059 µM | Potency [20] 11.8 µM | Potency [10] 11.8 µM

CS(=O)(=O)OCCCCOS(C)(=O)=O
active: Potency [6] 3.72 µM | Potency [8] 13.2 µM | Potency [17] 5.9 µM
inactive: Potency [11] | Potency [1] | Potency [4] | Potency [5] | Potency [13] | Potency [14] | Potency [9] | Potency [10]

N[C@@H](Cc1cc(I)c(Oc2cc(I)c(O)c(I)c2)c(I)c1)C(=O)O
active: Potency [3] 2.96 µM
inactive: Potency [11] | Potency [4] | Potency [5] | Potency [13] | Potency [6] | Potency [8] | Potency [18] | Potency [9] | viability [15] 121% | Potency [16] | Potency [10]
